The supplement of paper PMC10981050
“And” between values parts separate entries of the source, which are not always exact repeats. Equal values may be shown once. Where a name gives a salt, the structure may show the parent alone.

What was measured:
Assay in all cases: cell viability relative to vehicle control; higher = less cytotoxic
Details in all cases: 10 µM
K562 = tested on: K562
Procedure, shortened: (§1)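 Four leukaemia lines, as CRISPR-edited mutant clones and isogenic wild-type clones, were tested against Selleck bioactive, kinase and epigenetic probe libraries after removal of identity-inconsistent compounds. Cells were exposed to a single 10 µM dose for 48 h, and CellTiter-Glo luminescence was then read. Viability was calculated relative to the on-plate vehicle control.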

MARIMO = tested on: MARIMO
Procedure, shortened: as §1

MOLM14 = tested on: MOLM14
Procedure, shortened: as §1

OCI-AML2 = tested on: OCI-AML2
Procedure, shortened: as §1

Row | SMILES | cell viability (K562; SRSF2 genotype: SRSF2 P95H/wt) | cell viability (K562; SRSF2 genotype: SRSF2 wt/wt) [%] | cell viability (MARIMO; SRSF2 genotype: SRSF2 P95H/wt) [%] | cell viability (MARIMO; SRSF2 genotype: SRSF2 wt/wt) [%] | cell viability (MOLM14; SRSF2 genotype: SRSF2 P95H/wt) [%] | cell viability (MOLM14; SRSF2 genotype: SRSF2 wt/wt) [%] | cell viability (OCI-AML2; SRSF2 genotype: P95H/wt) [%] | cell viability (OCI-AML2; SRSF2 genotype: wt/wt) [%]
1 | CNS(=O)(=O)CCc1ccc2[nH]cc(C3CCN(C)CC3)c2c1 [Naratriptan HCl] | 104% and 100% | 104 | 97.3 | 110 | 107 | 104 | 102 | 113
2 | CCOC(=O)NCCCC(=O)NCCc1ccccc1 | 102% and 97.9% | 98.8 | 105 | 109 | 100 | 105 | 108 | 106
3 | Cc1cc(Nc2ncnc3ccc(NC4=NC(C)(C)CO4)cc23)ccc1Oc1ccn2ncnc2c1 | 87.4% and 89.8% | 91.5 | 82.5 | 102 | 88.2 | 97.2 | 64.9 | 73.7
4 | OCc1ccc(-c2ccc(-c3ccc(CO)s3)o2)s1 | 56.7% and 54.9% | 7.66 | 63.2 | 66 | 11.3 | 8.82 | 9.11 | 18.3
5 | CC(=O)c1cc([N+](=O)[O-])c(Sc2ccc(F)cc2F)s1 | 69% and 79.6% | 71 | 57.1 | 54.2 | 13.7 | 12.3 | 76.6 | 35.3
6 | c1cn2cc(-c3ccc4cn[nH]c4c3)nc(Nc3ccc(N4CCOCC4)cc3)c2n1 [Entospletinib (GS-9973)] | 89.8% and 84.7% | 95.7 | 89.5 | 89.9 | 79 | 95.6 | 92.5 | 85.6
7 | COc1ccc(C=O)c(O)c1 [4-Methoxysalicylaldehyde] | 97.5% and 89.5% | 97.8 | 93.5 | 102 | 99.4 | 95.9 | 97 | 92
8 | CC(C)=CCC/C(C)=C\CO [Nerol] | 109% and 104% | 104 | 110 | 114 | 106 | 107 | 103 | 109
9 | Clc1ccc(COC(Cn2ccnc2)c2ccc(Cl)cc2Cl)c(Cl)c1 (configuration not stated) [Miconazole (Monistat)] | 65.6% and 81% | 62.2 | 61.1 | 73 | 67.2 | 54.8 | 65.5 | 54.4
10 | CCCC(=O)OCOC(=O)C1=C(C)NC(C)=C(C(=O)OC)C1c1cccc(Cl)c1Cl (configuration not stated) [Clevidipine Butyrate] | 102% and 105% | 104 | 100 | 107 | 104 | 109 | 107 | 108
11 | CC[C@H]1OC(=O)C[C@@H](O)[C@H](C)[C@@H](O[C@@H]2O[C@H](C)[C@@H](O[C@H]3C[C@@](C)(O)[C@@H](O)[C@H](C)O3)[C@H](N(C)C)[C@H]2O)[C@@H](CC=O)C[C@@H](C)C(=O)/C=C/C(C)=C/[C@@H]1CO[C@@H]1O[C@H](C)[C@@H](O)[C@@H](OC)[C@H]1OC [Tylosin] | 99.6% and 98.3% | 102 | 106 | 109 | 101 | 105 | 105 | 112
12 | COc1cc2c(NC3CCN(C(C)C)CC3)nc(C3CCCCC3)nc2cc1OCCCN1CCCC1 | 5.7% and 1.99% | 3.43 | 1.5 | 1.11 | 0.34 | 0.42 | 0.27 | 0.2
13 | CC(C)Oc1ccc(-c2nc(-c3cccc4c3CC[C@@H]4NCCO)no2)cc1C#N [Ozanimod (RPC1063)] | 34% and 30.5% | 30.6 | 27.3 | 32.2 | 38.6 | 40.5 | 29 | 34.4
14 | COc1cccc(OC)c1C(=O)OCc1cc(O)ccc1O[C@@H]1O[C@H](CO)[C@@H](O)[C@H](O)[C@H]1O [Curculigoside] | 101% and 106% | 106 | 110 | 104 | 105 | 105 | 115 | 109
15 | O=C[C@H](O)[C@H]1OC(=O)[C@@H](O)[C@H]1O [D-Glucurone] | 90.4% and 88.2% | 86.3 | 84.2 | 95.1 | 88.8 | 88.3 | 88.8 | 94.2
16 | CC[C@@]1(O)C(=O)OCc2c1cc1n(c2=O)Cc2cc3c(CN(C)C)c(O)ccc3nc2-1 [Topotecan] | 20.3% and 28% | 17.5 | 4.92 | 3.84 | 1.67 | 0.8 | 3.47 | 7.65
17 | CC(C)(O)CC(=O)NCCn1ccc2ncnc(Nc3ccc(Oc4cccc(C(F)(F)F)c4)c(Cl)c3)c21 | 69.4% and 63.5% | 72.6 | 69.7 | 93.9 | 76.5 | 79.4 | 74.8 | 76.8
18 | CC(C)C(NC(=O)c1ccc2ccccc2n1)C(=O)NC(CC(=O)O)C(=O)COc1c(F)cccc1F (configuration not stated) | 104% and 106% | 97.3 | 100 | 110 | 104 | 99.8 | 100 | 101
19 | CSCC[C@H](NC(=O)[C@H](CC(C)C)NC(=O)[C@H](Cc1c[nH]c2ccccc12)NC(=O)[C@H](CCC(N)=O)NC(=O)[C@@H](NC(=O)[C@H](Cc1ccccc1)NC(=O)[C@H](CC(=O)O)NC(=O)[C@H](CCC(N)=O)NC(=O)[C@H](C)NC(=O)[C@H](CCCNC(=N)N)NC(=O)[C@H](CCCNC(=N)N)NC(=O)[C@H](CO)NC(=O)[C@H](CC(=O)O)NC(=O)[C@H](CC(C)C)NC(=O)[C@H](Cc1ccc(O)cc1)NC(=O)[C@H](CCCCN)NC(=O)[C@H](CO)NC(=O)[C@H](Cc1ccc(O)cc1)NC(=O)[C@H](CC(=O)O)NC(=O)[C@H](CO)NC(=O)[C@@H](NC(=O)[C@H](Cc1ccccc1)NC(=O)[C@@H](NC(=O)CNC(=O)[C@H](CCC(N)=O)NC(=O)[C@H](CO)NC(=O)[C@@H](N)Cc1cnc[nH]1)[C@@H](C)O)[C@@H](C)O)C(C)C)C(=O)N[C@@H](CC(N)=O)C(=O)N[C@H](C(=O)O)[C@@H](C)O [Glucagon HCl] | 113% and 109% | 113 | 107 | 104 | 102 | 108 | 103 | 109
20 | COc1cc(/C=C/C(=O)CC(=O)/C=C/c2ccc(O)c(OC)c2)ccc1O [Curcumin] | 90.9% and 87% | 91.9 | 87.3 | 75.7 | 47.8 | 59.1 | 60.6 | 69.3

Row | SMILES | cell viability (K562; SRSF2 genotype: SRSF2 P95H/wt) | cell viability (K562; SRSF2 genotype: SRSF2 wt/wt) [%] | cell viability (MARIMO; SRSF2 genotype: SRSF2 P95H/wt) [%] | cell viability (MARIMO; SRSF2 genotype: SRSF2 wt/wt) [%] | cell viability (MOLM14; SRSF2 genotype: SRSF2 P95H/wt) [%] | cell viability (MOLM14; SRSF2 genotype: SRSF2 wt/wt) [%] | cell viability (OCI-AML2; SRSF2 genotype: P95H/wt) [%] | cell viability (OCI-AML2; SRSF2 genotype: wt/wt) [%]
21 | CCOc1cc(N)c(Cl)cc1C(=O)NCC1CN(Cc2ccc(F)cc2)CCO1 (configuration not stated) [Mosapride citrate] | 82.7% and 81.9% | 80 | 74.1 | 89.5 | 103 | 93.2 | 81.5 | 82.3
22 | C=CC(=O)Nc1cc(Nc2nccc(-c3c[nH]c4ccccc34)n2)c(OC)cc1N(C)CCN(C)C | 12.6% and 20.8% | 24 | 6.47 | 9.15 | 0.38 | 0.41 | 0.35 | 0.67
23 | Cc1ccccc1C(=O)Nc1ccc(C(=O)N2CCCC(O)c3cc(Cl)ccc32)c(C)c1 (configuration not stated) | 89.3% and 84.8% | 85.7 | 80.7 | 99.9 | 84.2 | 91.7 | 91.6 | 83
24 | CN1CC[C@H](c2c(O)cc(O)c3c(=O)cc(-c4ccccc4Cl)oc23)[C@H](O)C1 [Flavopiridol (Alvocidib)] | 6.41% and 17.6% | 8.24 | 10.4 | 4.67 | 3.1 | 0.32 | 4.93 | 15.2
25 | CCCCC(CC)COC(=O)C(C#N)=C(c1ccccc1)c1ccccc1 (configuration not stated) [Octocrylene] | 94.2% and 88.6% | 97.5 | 95.1 | 107 | 95.1 | 98.5 | 98.4 | 99.9
26 | C[C@@H]1O[C@@H](OC[C@H]2O[C@@H](Oc3cc(O)c4c(=O)cc(-c5ccc(O)cc5)oc4c3)[C@H](O[C@@H]3O[C@@H](C)[C@H](O)[C@@H](O)[C@H]3O)[C@@H](O)[C@@H]2O)[C@H](O)[C@H](O)[C@H]1O [ligustroflavone] | 103% | 106 | 97.1 | 105 | 90.7 | 103 | 107 | 108
27 | COc1ccc(NS(=O)(=O)c2sc3ccc(Cl)cc3c2C)cc1N1CCNCC1 | 99.5% and 98.2% | 104 | 100 | 99.2 | 96.4 | 106 | 87.9 | 78
28 | COc1cc(C=O)c([N+](=O)[O-])cc1OC | 104% | 110 | 95.3 | 92.6 | 95.8 | 109 | 111 | 125
29 | O=C1C(N(CO)C(=O)NCO)N(CO)C(=O)N1CO (configuration not stated) [Diazolidinyl urea] | 96.3% and 98.6% | 106 | 98.9 | 98.3 | 93.8 | 104 | 111 | 129
30 | Cc1ccc(Sc2cncc3sc(C(N)=O)cc23)cc1 | 91.6% and 90.7% | 90.6 | 95.7 | 102 | 89.3 | 100 | 68.8 | 69.4
31 | CNc1nc(Nc2cnn(C3CCN(C4COC4)CC3F)c2Cl)ncc1C(F)(F)F (configuration not stated) | 89.6% and 89% | 91.7 | 76.2 | 80.1 | 38.2 | 36.4 | 46.3 | 47.6
32 | O=C(O)c1cc(/N=N/c2ccc(O)c(C(=O)O)c2)ccc1O [Olsalazine Sodium] | 86.9% and 86% | 81.6 | 88.2 | 92.2 | 85.2 | 88.4 | 94.1 | 90.1
33 | N=C(NCCCCCCNC(=N)NC(=N)Nc1ccc(Cl)cc1)NC(=N)Nc1ccc(Cl)cc1 [Chlorhexidine] | 14.9% and 12% | 23 | 39.3 | 34.6 | 5.12 | 4.9 | 2.08 | 6.07
34 | COCCCOc1ccnc(C[S+]([O-])c2nc3ccccc3[nH]2)c1C (configuration not stated) [Rebeprazole sodium] | 95.2% and 93.6% | 101 | 104 | 106 | 95.6 | 102 | 97.4 | 113
35 | CN(C)CCc1c[nH]c2ccc(C[C@H]3COC(=O)N3)cc12 [Zolmitriptan (Zomig)] | 96.7% and 103% | 104 | 107 | 102 | 99.4 | 104 | 108 | 101
36 | COc1cc2ncc(-c3ccccc3)nc2cc1OC [Tyrphostin AG 1296 (AG 1296)] | 90.3% and 94.9% | 93 | 81.5 | 82.2 | 48.2 | 56 | 69.5 | 65.6
37 | Cn1cnc2c(F)c(Nc3ccc(Br)cc3F)c(C(=O)NOCCO)cc21 | 84.2% and 92.4% | 79.5 | 41 | 38.6 | 45.8 | 28.9 | 39.5 | 42.5
38 | CC(C)c1cc(-c2n[nH]c(=O)n2-c2ccc3c(ccn3C)c2)c(O)cc1O [Ganetespib (STA-9090)] | 21.6% and 26.6% | 28.1 | 31.8 | 27 | 2.31 | 2.65 | 19.4 | 21.1
39 | CC(C)=CCCC(C)=CCCC(C)=CCCC(C)=CCC1=C(C)C(=O)c2ccccc2C1=O [Vitamin K2] | 93.6% and 95.4% | 102 | 82.8 | 92.6 | 87.7 | 101 | 88.6 | 89.1
